This is an account of results in PubChem BioAssay (NCI).

Each structure is given as a SMILES string. “And” between values parts separate entries of the source, which are not always exact repeats. Equal values may be shown once. About 83,000 compounds went through this panel and 20% of them were active in at least one assay; those are over-represented in the sample as a whole.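 Plates (96-well) were seeded with cells, treated with compound at one concentration, and incubated for 48 hours before percent growth was determined.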 The source made the active and inactive calls.

The first assay concerns NCI-H522 lung. Description: NCI-60 one-dose screen, 48 h (100 = growth as untreated, 0 = no growth, -100 = all killed). The note with it: 4.75 µM. The method, then: Growth inhibition of the NCI-H522 human Non-Small Cell Lung tumor cell line is measured as a screen for anti-cancer activity. Cells are grown in 96 well plates and exposed to the test compound for 48 hours. Compounds are tested at a single concentration, which is 10^-5 M for most compounds. The reported endpoint is percent growth (GI% or GIPRCNT), where numbers from 0 - 100% represent growth inhibition, and numbers from -100% - 0 represent cell death. For example, a value of 40 represents 60% growth inhibition. A value of 0 means no net growth occurred over the course of the experiment. A value of -40 indicates 40% of cells at the beginning of the experiment died by the end of the experiment. A value of -100 means all cells are dead at the end of the experiment.
NCI-60 Human Tumor Cell Lines Screen was performed using the standard one-dose NCI protocol, which is described in more detail at https://dtp.cancer.gov/discovery_development/nci-60/default.htm.
Compounds with GIPRCNT values below 10 were considered active. Activity score was based on GIPRCNT using the following formula: […]
Score is 0 for GIPRCNT values of 100 or above, 50 for GIPRCNT values of 0, and 100 for GIPRCNT values of -100.
With `CC(=O)OCC1OC([S-])C(OC(C)=O)C(OC(C)=O)C1OC(C)=O.[Au+].c1ccc(CN2[CH-]N(Cc3ccccc3)C(c3ccccc3)=C2c2ccccc2)cc1`, the growth is -68.7% (active).

The assay is the same for the next values; noted with them: 10 µM.
For `CC(=O)OCC1OC([S-])C(OC(C)=O)C(OC(C)=O)C1OC(C)=O.[Au+].c1ccc(CN2[CH-]N(Cc3ccccc3)C(c3ccccc3)=C2c2ccccc2)cc1`, the growth was -27.9% (active).

The same assay, now with this note: 10 µM unless noted.
For the compound `C#Cc1cccc(Nc2nc(Cl)nc3cc(NC(=O)CF)ccc23)c1`, the growth was 28.9% (inactive).

Regarding `CC(=O)OC1CC2(O)C(CCC3(C)C(c4ccc(=O)oc4)CCC32O)C2(C)CCC(OC3OC(CO)C(O)C(O)C3O)C=C12` (stereo not given), the growth is -39.2% (active).

On to `CC[C@H](C)[C@H](NC(=O)[C@H]1CCCCN1C)C(=O)N(C)[C@H](C[C@@H](OC(C)=O)c1nc(C(=O)NC23C4C5C2C2C3C4C52C(=O)OC)cs1)C(C)C` (stereo not given in full), for which the growth was -16.1% (active).

`COc1ccc2c(c1)C1(C)CCN(C)CC(C1)C2O` (stereo not given): the growth was 90.2% (inactive).

For `CN(C)c1ccc(C=C2C(=O)NC(=O)NC2=O)cc1`, the growth is 69.6% (inactive).

Consider `C=C[Se]CC(=O)/C=C/c1ccccc1`, for which the growth is 89.2% (inactive).

Turning to `COc1ccc(N)cc1OC`, the growth was 103% (inactive).

For the compound `CCC1CCC(=O)O1` (stereo not given), the growth was 85.1% (inactive) and 105% (inactive).

Regarding `COC12CC3(C)C(C4=CC(=O)OC4)CCC3(O)C3CCC4=CC(=O)CCC4(CO1)C32` (stereo not given), the growth was 14.7% (inactive).

Turning to `CN(C)C(=S)SSC(=S)N(C)C`, the growth was 25.3% (inactive) and 24.4% (inactive).

For the compound `Cc1cc(N(CCCl)CCCl)ccc1C=Nc1ccc(-c2csc(-c3ccccc3)n2)cc1`, the growth is 102% (inactive).

`CC/C(=C(\c1ccc(OCCN2CCOCC2)cc1)c1ccc(OC(=O)Cc2ccccc2)cc1)c1ccc(Cl)cc1`: the growth was 92.8% (inactive).

For the compound `C/C(=C\c1ccn(-c2ccc(N)cc2F)n1)[C@@H]1C[C@@H]2O[C@]2(C)CCC[C@H](C)[C@H](O)[C@@H](C)C(=O)C(C)(C)[C@@H](O)CC(=O)O1`, the growth was 10.2% (inactive).

As to `Oc1ccccc1C=NCCN=Cc1ccccc1O`, the growth is 92.3% (inactive).

For the compound `CC[CH2][Sn]([Cl])([Cl])[CH2]CC.Oc1ccccc1C=NCCN=Cc1ccccc1O`, the growth is -87.6% (active) and -83.2% (active).

As for `Nc1cccnc1`, the growth is 91.6% (inactive).

Regarding `O=C(NC(Cl)=C(Cl)Cl)P(=O)(c1ccccc1)c1ccccc1`, the growth is 99.4% (inactive).

Consider `C[C@]12CC[C@H](O)C[C@@H]1CC[C@@H]1[C@@H]2CC[C@]2(C)OC(=O)CC[C@@H]12`, for which the growth was 81.2% (inactive).

Consider `C[C@H](O)CCC(=O)c1ccoc1`, for which the growth was 99.5% (inactive).

Regarding `O=C(O)CNCP(=O)(O)O`, the growth was 98.2% (inactive).

As to `O=C1NC(=O)C(=C/C=C/c2ccccc2)C(=O)N1`, the growth was 6.24% (active).

For `Cc1nc2ccccc2c(=O)n1-c1ccccc1F`, the growth is 88.1% (inactive).

For the compound `O=C(NCCCN1CC1)Nc1cccc2ccccc12`, the growth is 108% (inactive) and 79.1% (inactive).

Take `CC(=O)Cc1ccc2c(c1)OCO2`: the growth is 96.1% (inactive).

Regarding `CCC(Br)(CC)C(=O)NC(N)=O`, the growth is 105% (inactive).

Take `O=C(Cc1ccccc1)NC(O)C(Cl)(Cl)Cl` (stereo not given): the growth was 105% (inactive).

Consider `CC1=CC(=O)CCC12CCOC2=O` (stereo not given), for which the growth was 96.1% (inactive).

As for `CCOC(=O)C1C(C=C(C)C)C1(C)C` (stereo not given), the growth was 97.5% (inactive).

For `O=C1CN2CCC1CC2`, the growth was 90.3% (inactive).

For `COc1ccn(C)c(=O)c1C#N`, the growth is 66.5% (inactive).

Take `CCC1(NC(=O)c2cc(F)c(F)c(F)c2F)C(=O)NC(=O)N(C(C)C)C1=O` (stereo not given): the growth was -5.62% (active).

With `CC/C(Cc1ccccc1)=C(\c1ccc(OCCN2CCCC2)cc1)c1ccc(OC(=O)NCc2ccccc2)cc1`, the growth is 81.5% (inactive).

For the compound `O=C(O)c1ccc(=O)[nH]c1`, the growth was 101% (inactive) and 99.9% (inactive).

For the compound `COC1C(O)CC(OC2CC(Oc3cc4cc5c(c(O)c4c(O)c3C)C(=O)[C@@H](OC3CC(OC4CC(OC6CC(C)(O)C(OC(C)=O)C(C)O6)C(O)C(C)O4)C(O)C(C)O3)[C@H]([C@H](OC)C(=O)[C@@H](O)[C@@H](C)O)C5)OC(C)C2OC(C)=O)OC1C` (stereo not given in full), the growth was -50.6% (active).

Consider `C/C(=N/OC(=O)N(C)C)c1ccc(Cl)c(Cl)c1`, for which the growth was 102% (inactive).

In the case of `CNC(=O)O/N=C(\SC)C(=O)N(C)C`, the growth was 77.5% (inactive).

With `CCCC[C@H]1C(=O)O[C@H](C)[C@H](NC(=O)c2cccc(NC=O)c2O)C(=O)O[C@@H](C)[C@@H]1OC(=O)CC(C)C`, the growth is 51.2% (inactive).

As for `O=C(O)c1cc([N+](=O)[O-])cc([N+](=O)[O-])c1`, the growth was 67.9% (inactive).
